# In the supplement of paper PMC4466140:
# How the values were obtained:
# Assay in all cases: SPOT peptide array binding signal intensity (averaged, normalized) (arbitrary units (background-subtracted, floor 0; scale differs between SH3 domains)); higher = stronger binding of the SH3 domain to the peptide
# CaNbp2 = molecular target: CaNbp2
# Method: (§1)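 GST-tagged SH3 domains from S. cerevisiae (Sc), A. gossypii (Ag), C. albicans (Ca) and S. pombe (Sp) were incubated at 10 ug/ml overnight at 4 C on cellulose SPOT membranes carrying 292 synthetic 15-mer peptides mined from the S. cerevisiae proteome (cysteines replaced by serines). Binding was detected with anti-GST antibody, HRP secondary and chemiluminescence, quantified with Genespotter, and reported as normalized spot intensities averaged over biological replicates.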
# CaRvs167 = molecular target: CaRvs167
# Method: as §1
# CaRvs167-3 = molecular target: CaRvs167-3
# Method: as §1
# CaSho1 = molecular target: CaSho1
# Method: as §1
# CaSla1-D1-D2 = molecular target: CaSla1-D1-D2
# Method: as §1
# CaSla1-D3 = molecular target: CaSla1-D3
# Method: as §1
# ScAbp1 = molecular target: ScAbp1
# Method: as §1
# ScBbc1 = molecular target: ScBbc1
# Method: as §1
# ScBem1-D1 = molecular target: ScBem1-D1
# Method: as §1
# ScBzz1-D1 = molecular target: ScBzz1-D1
# Method: as §1
# ScBzz1-D2 = molecular target: ScBzz1-D2
# Method: as §1
# ScCyk3 = molecular target: ScCyk3
# Method: as §1
# ScFus1 = molecular target: ScFus1
# Method: as §1
# ScHof1 = molecular target: ScHof1
# Method: as §1
# ScHse1 = molecular target: ScHse1
# Method: as §1
# ScLsb1 = molecular target: ScLsb1
# Method: as §1
# ScLsb2 = molecular target: ScLsb2
# Method: as §1
# ScLsb3 = molecular target: ScLsb3
# Method: as §1
# ScLsb4 = molecular target: ScLsb4
# Method: as §1
# ScMyo3 = molecular target: ScMyo3
# Method: as §1
# ScMyo5 = molecular target: ScMyo5
# Method: as §1
# ScNbp2 = molecular target: ScNbp2
# Method: as §1
# ScPex13 = molecular target: ScPex13
# Method: as §1
# ScRvs167 = molecular target: ScRvs167
# Method: as §1
# ScSho1 = molecular target: ScSho1
# Method: as §1
# ScSla1-D1-D2 = molecular target: ScSla1-D1-D2
# Method: as §1
# ScSla1-D3 = molecular target: ScSla1-D3
# Method: as §1
# SpAbp1-D1 = molecular target: SpAbp1-D1
# Method: as §1
# SpBbc1 = molecular target: SpBbc1
# Method: as §1
# SpBzz1-D1 = molecular target: SpBzz1-D1
# Method: as §1
# SpBzz1-D2 = molecular target: SpBzz1-D2
# Method: as §1
# SpCyk3 = molecular target: SpCyk3
# Method: as §1
# SpHof1 = molecular target: SpHof1
# Method: as §1
# SpHof1-2 = molecular target: SpHof1-2
# Method: as §1
# SpHof1-3 = molecular target: SpHof1-3
# Method: as §1
# SpHse1 = molecular target: SpHse1
# Method: as §1
# SpLsb1 = molecular target: SpLsb1
# Method: as §1
# SpLsb4 = molecular target: SpLsb4
# Method: as §1
# SpMyo1 = molecular target: SpMyo1
# Method: as §1
# SpNbp2 = molecular target: SpNbp2
# Method: as §1
# SpPex13 = molecular target: SpPex13
# Method: as §1
# SpRvs167 = molecular target: SpRvs167
# Method: as §1
# SpSla1-D1-D2 = molecular target: SpSla1-D1-D2
# Method: as §1
# SpSla1-D3 = molecular target: SpSla1-D3
# Method: as §1
# AgAbp1 = molecular target: AgAbp1
# Method: as §1
# AgBbc1 = molecular target: AgBbc1
# Method: as §1
# AgBem1-D1 = molecular target: AgBem1-D1
# Method: as §1
# AgBzz1-D1 = molecular target: AgBzz1-D1
# Method: as §1
# AgBzz1-D2 = molecular target: AgBzz1-D2
# Method: as §1
# AgCyk3 = molecular target: AgCyk3
# Method: as §1
# AgFus1 = molecular target: AgFus1
# Method: as §1
# AgHof1 = molecular target: AgHof1
# Method: as §1
# AgHse1 = molecular target: AgHse1
# Method: as §1
# AgLsb1 = molecular target: AgLsb1
# Method: as §1
# AgLsb4 = molecular target: AgLsb4
# Method: as §1
# AgMyo5 = molecular target: AgMyo5
# Method: as §1
# AgNbp2 = molecular target: AgNbp2
# Method: as §1
# AgRvs167 = molecular target: AgRvs167
# Method: as §1
# AgSho1 = molecular target: AgSho1
# Method: as §1
# AgSla1-D1-D2 = molecular target: AgSla1-D1-D2
# Method: as §1
# AgSla1-D3 = molecular target: AgSla1-D3
# Method: as §1
# CaAbp1-D1 = molecular target: CaAbp1-D1
# Method: as §1
# CaAbp1-D2 = molecular target: CaAbp1-D2
# Method: as §1
# CaBbc1 = molecular target: CaBbc1
# Method: as §1
# CaBem1-D1 = molecular target: CaBem1-D1
# Method: as §1
# CaBzz1-D1 = molecular target: CaBzz1-D1
# Method: as §1
# CaBzz1-D2 = molecular target: CaBzz1-D2
# Method: as §1
# CaCyk3 = molecular target: CaCyk3
# Method: as §1
# CaFus1 = molecular target: CaFus1
# Method: as §1
# CaHof1 = molecular target: CaHof1
# Method: as §1
# CaHse1 = molecular target: CaHse1
# Method: as §1
# CaLsb1 = molecular target: CaLsb1
# Method: as §1
# CaLsb4 = molecular target: CaLsb4
# Method: as §1
# CaMyo5 = molecular target: CaMyo5
# Method: as §1
binder,measurement,setting,value
TKIRRRPQQPLTDFT,SPOT peptide array binding signal intensity,CaNbp2,48.5
same,SPOT peptide array binding signal intensity,CaRvs167,2.67
same,SPOT peptide array binding signal intensity,CaRvs167-3,15.5
same,SPOT peptide array binding signal intensity,CaSho1,38
same,SPOT peptide array binding signal intensity,CaSla1-D1-D2,24
same,SPOT peptide array binding signal intensity,CaSla1-D3,0.5
same,SPOT peptide array binding signal intensity,ScAbp1,25
same,SPOT peptide array binding signal intensity,ScBbc1,63.5
same,SPOT peptide array binding signal intensity,ScBem1-D1,10
same,SPOT peptide array binding signal intensity,ScBzz1-D1,33
same,SPOT peptide array binding signal intensity,ScBzz1-D2,18
same,SPOT peptide array binding signal intensity,ScCyk3,38
same,SPOT peptide array binding signal intensity,ScFus1,44
same,SPOT peptide array binding signal intensity,ScHof1,≤ 0
same,SPOT peptide array binding signal intensity,ScHse1,281
same,SPOT peptide array binding signal intensity,ScLsb1,4.75
same,SPOT peptide array binding signal intensity,ScLsb2,1
same,SPOT peptide array binding signal intensity,ScLsb3,115
same,SPOT peptide array binding signal intensity,ScLsb4,15
same,SPOT peptide array binding signal intensity,ScMyo3,1
same,SPOT peptide array binding signal intensity,ScMyo5,2
same,SPOT peptide array binding signal intensity,ScNbp2,93
same,SPOT peptide array binding signal intensity,ScPex13,6.75
same,SPOT peptide array binding signal intensity,ScRvs167,14
same,SPOT peptide array binding signal intensity,ScSho1,148
same,SPOT peptide array binding signal intensity,ScSla1-D1-D2,240
same,SPOT peptide array binding signal intensity,ScSla1-D3,38.5
same,SPOT peptide array binding signal intensity,SpAbp1-D1,94
same,SPOT peptide array binding signal intensity,SpBbc1,5.75
same,SPOT peptide array binding signal intensity,SpBzz1-D1,253
same,SPOT peptide array binding signal intensity,SpBzz1-D2,≤ 0
same,SPOT peptide array binding signal intensity,SpCyk3,1.5
same,SPOT peptide array binding signal intensity,SpHof1,65.5
same,SPOT peptide array binding signal intensity,SpHof1-2,5.5
same,SPOT peptide array binding signal intensity,SpHof1-3,164
same,SPOT peptide array binding signal intensity,SpHse1,93
same,SPOT peptide array binding signal intensity,SpLsb1,5
same,SPOT peptide array binding signal intensity,SpLsb4,104
same,SPOT peptide array binding signal intensity,SpMyo1,8
same,SPOT peptide array binding signal intensity,SpNbp2,10.5
same,SPOT peptide array binding signal intensity,SpPex13,1
same,SPOT peptide array binding signal intensity,SpRvs167,11.8
same,SPOT peptide array binding signal intensity,SpSla1-D1-D2,1
same,SPOT peptide array binding signal intensity,SpSla1-D3,≤ 0
KFIPSRPAPKPPSSA,SPOT peptide array binding signal intensity,AgAbp1,1640
same,SPOT peptide array binding signal intensity,AgBbc1,1210
same,SPOT peptide array binding signal intensity,AgBem1-D1,98
same,SPOT peptide array binding signal intensity,AgBzz1-D1,70
same,SPOT peptide array binding signal intensity,AgBzz1-D2,69.5
same,SPOT peptide array binding signal intensity,AgCyk3,≤ 0
same,SPOT peptide array binding signal intensity,AgFus1,≤ 0
same,SPOT peptide array binding signal intensity,AgHof1,26.2
same,SPOT peptide array binding signal intensity,AgHse1,37
same,SPOT peptide array binding signal intensity,AgLsb1,674
same,SPOT peptide array binding signal intensity,AgLsb4,30.5
same,SPOT peptide array binding signal intensity,AgMyo5,1380
same,SPOT peptide array binding signal intensity,AgNbp2,11400
same,SPOT peptide array binding signal intensity,AgRvs167,5.5
same,SPOT peptide array binding signal intensity,AgSho1,≤ 0
same,SPOT peptide array binding signal intensity,AgSla1-D1-D2,51
same,SPOT peptide array binding signal intensity,AgSla1-D3,1
same,SPOT peptide array binding signal intensity,CaAbp1-D1,1850
same,SPOT peptide array binding signal intensity,CaAbp1-D2,1020
same,SPOT peptide array binding signal intensity,CaBbc1,1910
same,SPOT peptide array binding signal intensity,CaBem1-D1,1550
same,SPOT peptide array binding signal intensity,CaBzz1-D1,1780
same,SPOT peptide array binding signal intensity,CaBzz1-D2,1310
same,SPOT peptide array binding signal intensity,CaCyk3,46
same,SPOT peptide array binding signal intensity,CaFus1,75
same,SPOT peptide array binding signal intensity,CaHof1,≤ 0
same,SPOT peptide array binding signal intensity,CaHse1,2.25
same,SPOT peptide array binding signal intensity,CaLsb1,≤ 0
same,SPOT peptide array binding signal intensity,CaLsb4,190
same,SPOT peptide array binding signal intensity,CaMyo5,24
same,SPOT peptide array binding signal intensity,CaNbp2,6170
same,SPOT peptide array binding signal intensity,CaRvs167,51
same,SPOT peptide array binding signal intensity,CaRvs167-3,2
same,SPOT peptide array binding signal intensity,CaSho1,≤ 0
same,SPOT peptide array binding signal intensity,CaSla1-D1-D2,1010
same,SPOT peptide array binding signal intensity,CaSla1-D3,65.5
same,SPOT peptide array binding signal intensity,ScAbp1,323
same,SPOT peptide array binding signal intensity,ScBbc1,716
same,SPOT peptide array binding signal intensity,ScBem1-D1,≤ 0
same,SPOT peptide array binding signal intensity,ScBzz1-D1,87
same,SPOT peptide array binding signal intensity,ScBzz1-D2,8
same,SPOT peptide array binding signal intensity,ScCyk3,1
same,SPOT peptide array binding signal intensity,ScFus1,0.5
same,SPOT peptide array binding signal intensity,ScHof1,1
same,SPOT peptide array binding signal intensity,ScHse1,≤ 0
same,SPOT peptide array binding signal intensity,ScLsb1,51.8
same,SPOT peptide array binding signal intensity,ScLsb2,288
same,SPOT peptide array binding signal intensity,ScLsb3,982
same,SPOT peptide array binding signal intensity,ScLsb4,13
same,SPOT peptide array binding signal intensity,ScMyo3,2740
same,SPOT peptide array binding signal intensity,ScMyo5,1420
same,SPOT peptide array binding signal intensity,ScNbp2,8490
same,SPOT peptide array binding signal intensity,ScPex13,2800
same,SPOT peptide array binding signal intensity,ScRvs167,396
same,SPOT peptide array binding signal intensity,ScSho1,18
same,SPOT peptide array binding signal intensity,ScSla1-D1-D2,1290
same,SPOT peptide array binding signal intensity,ScSla1-D3,769
same,SPOT peptide array binding signal intensity,SpAbp1-D1,602
same,SPOT peptide array binding signal intensity,SpBbc1,110
same,SPOT peptide array binding signal intensity,SpBzz1-D1,1050
same,SPOT peptide array binding signal intensity,SpBzz1-D2,32.8
same,SPOT peptide array binding signal intensity,SpCyk3,≤ 0
same,SPOT peptide array binding signal intensity,SpHof1,9.75
same,SPOT peptide array binding signal intensity,SpHof1-2,9.25
same,SPOT peptide array binding signal intensity,SpHof1-3,144
same,SPOT peptide array binding signal intensity,SpHse1,140
same,SPOT peptide array binding signal intensity,SpLsb1,62
same,SPOT peptide array binding signal intensity,SpLsb4,865
same,SPOT peptide array binding signal intensity,SpMyo1,3260
same,SPOT peptide array binding signal intensity,SpNbp2,1060
same,SPOT peptide array binding signal intensity,SpPex13,90
same,SPOT peptide array binding signal intensity,SpRvs167,319
same,SPOT peptide array binding signal intensity,SpSla1-D1-D2,≤ 0
same,SPOT peptide array binding signal intensity,SpSla1-D3,≤ 0
